This is part of a sample that, as a whole, favours compounds with a hit. Of some 83,000 tested, about 20% had one in any assay.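 A percent growth of 40 corresponds to 60% growth inhibition; 0 means no net growth; -100 means all cells died. Active threshold: below 10.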 Unmarked numbers belong to inactive results. Active and inactive are the calls of the source.
What follows are molecules tested on HL-60(TB) leukemia (assay: NCI-60 one-dose screen, 48 h (100 = growth as untreated, 0 = no growth, -100 = all killed)). Details: 10 µM unless noted.
Work on c1ccc(/C(=N\N=C(/c2ccccc2)c2cccs2)c2cccs2)cc1 yielded a growth of 91.1%. In the case of O=C1/C(=C/c2ccc(C(F)(F)F)cc2)COc2ccc(O)cc21, the growth is reported as -36.1% (active). In the case of COc1ccc2nc(-c3ccc(-c4noc(-c5cc(OC)c(OC)c(OC)c5)n4)cc3)[nH]c2c1, the growth is reported as 74.4%. For Nc1ccc(-c2nc3ccc4[nH]ncc4c3c3c2CCCC3)cc1F, the growth was 8.91% (active). Molecule O=C(COc1cccc(/C=C2\Cc3ccc(Cl)cc3C2=O)c1)Nc1nccs1 has a growth of 62.2%. c1ccc(Cn2cc(-c3nc4ccccc4s3)c3cccnc32)cc1 was tested, and the growth was 115%. COc1ccc(/C=C2\Oc3cc(OCCCN4CCCC4)ccc3C2=O)cc1 showed a growth of 94.7%. COc1ccc(-c2cc(-c3nnc(SCC(=O)Nc4ccc(C(C)=O)cc4)o3)c3ccccc3n2)cc1 gave a growth of 69%. With CNS(=O)(=O)c1ccc(Cl)c(Cl)c1 the growth was 137%. In the case of Nc1c(C(=O)C[C@@H](N)CO)ccc2c1C(=O)CCO2, the growth is reported as 51.9%. For Cc1c(Cl)cccc1NC(=O)c1sc2nc3c(cc2c1N)CCCCCC3, the growth was -15.9% (active). In the case of COc1ccc(NC(=O)Nc2ccc(Nc3nc(C)cc(Nc4ccc(C)cc4)n3)cc2)cc1, the growth is reported as -55.4% (active). For Cc1nn(-c2nc3ccccc3[nH]2)c2c1C(c1ccc3c(c1)OCO3)CC(=O)N2 (stereo not given), the growth was -24.3% (active). With Cc1ccc(S(=O)(=O)N2CCc3ccc(O)c4c3C2CCc2ccccc2-4)cc1 (stereo not given) the growth was 91.3%. CN(C)CCN1C(=O)c2ccc3c4c(ccc(c24)C1=O)C(=O)N(CCN=C=S)C3=O was tested, and the growth was -51.1% (active). COc1ccc(-n2c(N)c(-c3nc4ccccc4[nH]3)cc(C#N)c2=O)cc1 showed a growth of 99%. CC1(C)N=C(N)N=C(N)N1c1cccc(CCCCOc2ccccc2)c1 showed a growth of 13.6%. Molecule O=c1nc(N2CCOCC2)oc2c(-c3cccc4ccccc34)cccc12 has a growth of 93.6%. O=c1c2cccc3c(Nc4ccc(Br)cn4)ccc(c32)c2nc3ccccc3n12 was tested, and the growth was 128%. CN1C(=O)C(=Cc2cn(Cc3ccccc3)c3ccc(Br)cc23)C(=O)N(C)C1=O gave a growth of 73.3%. With COc1cccc(-c2cc(-c3cccc(NS(C)(=O)=O)c3)nc(N)c2C#N)c1O the growth was 2.21% (active). C=C1CC[C@@H]2[C@](C)(COC(C)=O)[C@H](OC(C)=O)CC[C@@]2(C)[C@@H]1CC(Nc1ccc(S(=O)(=O)NC(C)=O)cc1)C1=CCOC1=O (stereo not given in full) was tested, and the growth was -31.1% (active). C=C(C)[C@@H]1CC[C@]2(C(=O)O)CC[C@]3(C)[C@H](CC[C@@H]4[C@@]5(C)C[C@@H](CC#Cc6ccccc6)C(=O)C(C)(C)[C@@H]5CC[C@]43C)[C@@H]12 was tested, and the growth was 3.03% (active). Oc1ccc(O)c(-c2ccccc2)c1 showed a growth of 35.4%. With CC1Cc2c(Cl)ncnc2N(C)c2ccccc21 (stereo not given) the growth was 11.8%. CCC1(C2CCCC2)NC(=O)NC1=O (stereo not given) showed a growth of 90.9%. In the case of CCCCN=C(N)c1ccc(OCCSCCOc2ccc(C(N)=NCCCC)cc2)cc1, the growth is reported as 38.8%. With c1ccc2c(Cc3csc4ccccc34)csc2c1 the growth was 72%. COc1ccc(S(=O)(=O)NCCNc2nccc(-c3c(-c4cccc(N)c4)nc4sccn34)n2)cc1 showed a growth of 116%. COc1ccc(N2C(=O)CC(c3cc(OC)c(OC)c(OC)c3)C3C2=NC(=O)N3C)cc1 (stereo not given) gave a growth of 107%. For CC(C)(CCN=C(N)Nc1ccccn1)c1ccc(C(F)(F)F)cc1, the growth was -52.7% (active). For O=c1nc(NO)[nH]c(=O)n1Cc1ccc(F)cc1, the growth was 103%. In the case of COC(=O)Nc1nc2ccc(C(=O)c3ccc(F)cc3)cc2[nH]1, the growth is reported as -70.4% (active). O=c1cc(-c2ccccc2)[nH]n1-c1nc2ccccc2[nH]1 was tested, and the growth was 11%. For O=C1NC(=Nc2ccc(O)cc2)S/C1=C\c1cccc(Cl)c1, the growth was 22.9%. Molecule CCOC(=O)CC/C(C)=N\Nc1ccc([N+](=O)[O-])cc1 has a growth of 26.4%. For CN1C[C@@H](c2ccc(Cl)cc2)[C@]2(NC(=S)N(c3ccc(F)c(Cl)c3)C2=O)[C@@]12C(=O)NC1C=CC(Cl)=C[C@H]12 (stereo not given in full), the growth was -17.9% (active). With CN(C)[C@@H]1C(=O)C(C(=O)NCc2nc3[nH]cnc(=S)c3[nH]2)=C(O)[C@@]2(O)C(=O)C3=C(O)c4c(O)cccc4[C@@](C)(O)[C@H]3C[C@@H]12 the growth was 4.14% (active). With CCOC(=O)n1cc(-c2nonc2-c2cn(C)c3ccccc23)c2ccccc21 the growth was 1.6% (active). With Nc1ccc(-c2ccc(N)c(Br)c2)cc1Br the growth was 7.99% (active).
